Unmarked numbers belong to inactive results. How the calls were made is not given here.
biological target: PDL1, Q9NZQ7
Sequence (Q9NZQ7 whole entry): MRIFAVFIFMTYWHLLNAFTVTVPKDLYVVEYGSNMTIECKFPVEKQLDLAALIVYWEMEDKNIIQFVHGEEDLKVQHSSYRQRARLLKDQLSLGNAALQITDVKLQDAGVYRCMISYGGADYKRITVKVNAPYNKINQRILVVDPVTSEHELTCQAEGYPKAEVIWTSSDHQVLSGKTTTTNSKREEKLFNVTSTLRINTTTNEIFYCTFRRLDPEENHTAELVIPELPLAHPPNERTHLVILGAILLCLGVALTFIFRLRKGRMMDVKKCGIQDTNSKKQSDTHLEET

| Binder | binding in a display sort |
| --- | --- |
| d8r1_design_ppi_479_dldesign_0_cycle0_af2pred (protein) EELAKEARELAKRGIEDPEKAPEAGRKIAELAAKAVAEGDSEAAAEAVAELTRLHKANPEAGREALILMAQKIAKVAREK | not found |
| d8r1_design_ppi_307_dldesign_0_cycle0_af2pred (protein) EEARAEALAAEAAATAAALLAAARATDPRADIAAGAAALTAAAREAAALSPAAAAKVRAVIATFMAEALKLMDS | not found |
| d8r1_design_ppi_128_dldesign_0_cycle1_af2pred (protein) AQLEQIKAQAKKEIEEALEYAKKAKTDPSYLAKALGHLNKASQLAKQLPNAEEVKAEIDKAISAAIAGDYETVKKEAEEAIKLLEKD | not found |
| d8r1_design_ppi_502_dldesign_0_cycle1_af2pred (protein) SLEELVAKAEKYLKEAAKLSPASLAPSVANALAGITEAAKVSPKAAYNLAKSFLDYVKKNGTAEAAKEAEKALEELEKAAK | not found |
| d8r1_design_ppi_855_dldesign_0_cycle1_af2pred (protein) GTGKNLIKVLETSAEKTAALAAELAPDPAAATALADAFEASAKGFAAIAKELGTEAEVKPAAEKAIKKVRDALDKALAAAAA | not found |
| d8r1_design_ppi_636_dldesign_0_cycle0_af2pred (protein) DYMDALAAMLKAAAEARALAAAGGDAAAIEAALAKAKELGEEAGKLKGESAKGFAEKVIANVEATIAAAKAARAA | not found |
| d8r1_design_ppi_1471_dldesign_0_cycle0_af2pred (protein) MDDSFGKNVIIDAEREIKRFEEAAKKAEEEDKEVAKEIKKIAEEIKKEAEKIKKGEGKLEHSKKALEAMSKGARLVAEFKAK | not found |
| d8r1_design_ppi_1240_dldesign_0_cycle1_af2pred (protein) DDATLKQAAALIAEGQAAAAQATTDPAYAAKAKEAYKKAGEVYPESSEFFNIAGEKTAQAALDKYKAAQAAAAAAAA | not found |
| d8r1_design_ppi_573_dldesign_0_cycle1_af2pred (protein) SAEQAALEAKAKEAALKAWEAAKQYKKTGYQEFKDAAKEYAYAAIAYFRGDTAAGKKYRDAADKLWAKAQAIAAA | binds (active) |
| d8r1_design_ppi_307_dldesign_0_cycle1_af2pred (protein) MMEEAEKIAEEAKKTADELLAQAKKGDPKPYVNQGFAELNKLLQEAAKLSPEAAEKVKEVLAEFRKQASKILDS | not found |
| d8r1_design_ppi_1493_dldesign_0_cycle0_af2pred (protein) EEEKKKLREEAIKLAKKAAEIAKKSENAKEVIEEIEKAIKYLEEGDYEKAAKELAKAGRLADPEARGYINRALLKVGEAK | not found |
| d8r1_design_ppi_156_dldesign_0_cycle0_af2pred (protein) MEEEREREEERRREARRMAQALENAAEAVAARAAAASPAEQPALARAAESLAAAAKVLQKEDPELGAAVEKRAEAILAEIRAR | not found |
| d8r1_design_ppi_423_dldesign_0_cycle0_af2pred (protein) SEFDKNMELLKEAGAAISELTARARAEADAAAAEGPDAVRAVAAERIEEARRITEELGEKSSLKESFRGMAERTARTIEAYAAAVIA | not found |
| d8r1_design_ppi_684_dldesign_0_cycle1_af2pred (protein) AAAEEAEEKKYAMAKAAGAAASEIAKIDPALGRKVAIAAGEALSVDLETSYKILTDTLTEVAETGSPEAAAEAQKALDAVEAAYKA | not found |
| d8r1_design_ppi_93_dldesign_0_cycle1_af2pred (protein) ENKSIAQGLLKAMKAAYEQAKKSGKAAQLKATAEAAKAAAKKAKELGDEETAKELEKLAKEAKELAEKAAAAAA | not found |
| d8r1_design_ppi_1130_dldesign_0_cycle0_af2pred (protein) SAEEAEKAAKELIELAKKAAEDPSYIPEAAALAAKHIGTPEARTALAEAIKILMQKSPELAKQFLAAFSAALAALRAAA | not found |
| d8r1_design_ppi_423_dldesign_0_cycle1_af2pred (protein) DESDKNMELLTKAGAATSELVAKARADAKAAAAEGPEAVKAVAEEHSAKIKEVAEKLGKESSKSASFKGLIETATKTIKAYADAVVA | not found |
| d8r1_design_ppi_623_dldesign_0_cycle1_af2pred (protein) AAAAAAADAAAAALLDAAAAAAKAAVELTPEEAAAVLGAIAAAAATALALAKDPAAKAKLLATASEVANTAAQNLSQAVRREEE | not found |
| d8r1_design_ppi_1260_dldesign_0_cycle1_af2pred (protein) MTAEEALAEMEKLTKEMKEVSPLAGNAMEAHLNKAKELVAAVAAEDPEKAAEVAAKSYEQAKALYKAMKEMIEEEKKEKELA | not found |

| Binder | binding in a display sort |
| --- | --- |
| d8r1_design_ppi_640_dldesign_0_cycle0_af2pred (protein) SEEEEKKAEYLKKAGAAASRAGKVAAANAGNPEIQALAKKAAKALNEAFASNVEEAKKKAEEVEKLAAEAEALAA | not found |
| d8r1_design_ppi_1104_dldesign_0_cycle1_af2pred (protein) DDLLKQAQATLKQAAALAATVSLAAASDFNAAMFLMRNPKNIPQAIKYAQQGAALAAASAKAPQIKALADEAVKLMKALAKAAAA | not found |
| d8r1_design_ppi_638_dldesign_0_cycle1_af2pred (protein) GDARALRRAADNLARRALEELAAQTATAARAAEVAALLEAGRTEGAAKLAEAAALAAADPLLARAGAYLAAAADFLALAEREE | not found |
| d8r1_design_ppi_1244_dldesign_0_cycle1_af2pred (protein) EEEAEKERERYEKAYYFAKAAIAAASSGLPAAVAAAKAFLQKAGEEIPEFLPAAKAATTAAEITAVATKVAAYAAAKIS | not found |
| d8r1_design_ppi_1130_dldesign_0_cycle1_af2pred (protein) SMEEAEKAAKEIIELAKKAAEDPSYIDELAALAAKYIGSPEAKEALAEAIKILSKKSPELAKQFLAKYSAALAALRAAA | not found |
| d8r1_design_ppi_429_dldesign_0_cycle1_af2pred (protein) AAAALAAAAAEGAIELAEYQVEIGNLEAARAFVEGALRAAARADPATAAELRARARAVLEEAERRHKERLEA | not found |
| d8r1_design_ppi_479_dldesign_0_cycle1_af2pred (protein) AELAKEAKELAEKGIADPSKAPEAAREIAELFAEAVKKGDNEAAAEAHAELSRIYAANPEAGREGHILAAQLMSKYAVES | not found |
| d8r1_design_ppi_408_dldesign_0_cycle1_af2pred (protein) ASAEAKKKALELIKKAVALTSQGLAKGDKALVKKGLEYAKKAKEEAAKSADAATLLKAVDNVEAMAKTVLDAL | not found |
| d8r1_design_ppi_1379_dldesign_0_cycle1_af2pred (protein) SAAAGAAVAAAGIAAMRAGAAADGLAGARAAAREAARAAMALFRKDPDAGAAALAALDAAWAAISAALAA | not found |
| d8r1_design_ppi_877_dldesign_0_cycle1_af2pred (protein) ALAAEAAAAIAKARELLKEIKETGKESKSESVRRFAEGVARKVQALIDQAEAAAADPATALALAKAALKLAEEGLAAVKTLKKAYEE | not found |
| d8r1_design_ppi_353_dldesign_0_cycle1_af2pred (protein) TAAAKAAADAALANLQAFLDVVVAADPQNIARVEKAAQIAISGGKVLAAQHPEVADYAAGAATAAAQAAVDRAKALAAA | not found |
| d8r1_design_ppi_997_dldesign_0_cycle1_af2pred (protein) ALSDAQSFVKAAKAAAEKAKELAKKDPEVAAKAVETAKKLAEAAVKASPEAKPQAEEAKKLAEEAKKVVEEAKKKAA | not found |
| d8r1_design_ppi_36_dldesign_0_cycle0_af2pred (protein) REEVRAKLEAAAAALREVDPVAGEGFRRLAELAFSGEVNGAWAALASLLEHYLPAAEAHDPELGAIVAEAREAALEEWERIQAE | not found |
| d8r1_design_ppi_987_dldesign_0_cycle0_af2pred (protein) QAVLDKANELLAKAMKLFGKLSPENYAAALAAADAAIAAAKELQKEDPELGAALLASAEALKAAIKAKAA | not found |
| d8r1_design_ppi_1305_dldesign_0_cycle0_af2pred (protein) ARAEELAEALLAKAKELSKLPMGEAAKAAAAEARALAEQDPETALAAAELAYKRASEDPSVSSKVRALLGAALGAATQQLAAQKAAA | not found |
| d8r1_design_ppi_679_dldesign_0_cycle0_af2pred (protein) AAAAARAAIVDETIARIRAELASRPSLAAFAESVLRRGLALGNEAEAARNVAAMLEAAGATAAAAVAREAAARIEAL | not found |
| d8r1_design_ppi_146_dldesign_0_cycle1_af2pred (protein) YAQKIREAAEKLKSPEKKATLNAFADIAAKLEAEAKKAAAKDPAEGAKKLTAAKNLAAGALKLAEAKKEEE | not found |
| d8r1_design_ppi_246_dldesign_0_cycle1_af2pred (protein) ADPEAAARARAAAAVAGATELLKANPANTPAFAAANAEALADSPAAPEAKAAMAKIAAEAEKAAAARKAAEEAAK | not found |
| d8r1_design_ppi_1319_dldesign_0_cycle1_af2pred (protein) AAAEELKTLAAESIGLIDQAEKALKAGTDELNYLKLVAASARKLGPEIAKLVTAALKAAKAGDKETALKYLKEARKLAEKIAA | not found |
